High-throughput results deposited in PubChem by several laboratories.
A selection: hits, their analogues and other compounds. The true share with any hit is near 1.3%.
MIN6 prolif: MIN6 beta-cell proliferation induction; MIN6 cells proliferation, ATPlite luminescence, 48 h; cells starved in 0.2% serum; 100% = growth in 10% serum; proliferation, % at 10 µM; 330,000 compounds, 0.29% hits; AID 2380;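 active = compounds whose signal lies at least 3.5 SD above the mean of all wells on their plate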;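 note: 0% = DMSO-treated cells in low-serum medium and 100% = 10% serum control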
RAD54 branch: inhibitors of human RAD54 branch migration | Q92698 | RAD54 Holliday junction branch migration, FAM/BHQ fluorescence | inhibition, % at 10.4 µM | 360,000 compounds, 0.14% hits;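 active = mean normalized replicate activity at least 40 and at least half of replicates scoring 40 or more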;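 note: 0% = median of neutral control wells and 100% = median of positive control wells; inhibitors cause a drop in the FAM fluorescence signal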
RAD52 inh: RAD52 (human) annealing inhibition. P43351. recombinant RAD52 DNA annealing, FRET fluorescence. inhibition, % at 18.7 µM. 360,000 compounds, 0.46% hits;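 active = every replicate showing at least 50% inhibition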
PREPL inh: inhibitors of human prolyl oligopeptidase-like enzyme PREPL. Q4J6C6. AID 2751. recombinant PREPL, fluorescence polarization activity-based probe. inhibition, % at 5.96 µM. 320,000 compounds, 0.68% hits; in the data active = inhibition above about 43%;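 note: 0% = enzyme with DMSO and 100% = wells lacking enzyme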
Target sequence (Q4J6C6 whole entry, looked up): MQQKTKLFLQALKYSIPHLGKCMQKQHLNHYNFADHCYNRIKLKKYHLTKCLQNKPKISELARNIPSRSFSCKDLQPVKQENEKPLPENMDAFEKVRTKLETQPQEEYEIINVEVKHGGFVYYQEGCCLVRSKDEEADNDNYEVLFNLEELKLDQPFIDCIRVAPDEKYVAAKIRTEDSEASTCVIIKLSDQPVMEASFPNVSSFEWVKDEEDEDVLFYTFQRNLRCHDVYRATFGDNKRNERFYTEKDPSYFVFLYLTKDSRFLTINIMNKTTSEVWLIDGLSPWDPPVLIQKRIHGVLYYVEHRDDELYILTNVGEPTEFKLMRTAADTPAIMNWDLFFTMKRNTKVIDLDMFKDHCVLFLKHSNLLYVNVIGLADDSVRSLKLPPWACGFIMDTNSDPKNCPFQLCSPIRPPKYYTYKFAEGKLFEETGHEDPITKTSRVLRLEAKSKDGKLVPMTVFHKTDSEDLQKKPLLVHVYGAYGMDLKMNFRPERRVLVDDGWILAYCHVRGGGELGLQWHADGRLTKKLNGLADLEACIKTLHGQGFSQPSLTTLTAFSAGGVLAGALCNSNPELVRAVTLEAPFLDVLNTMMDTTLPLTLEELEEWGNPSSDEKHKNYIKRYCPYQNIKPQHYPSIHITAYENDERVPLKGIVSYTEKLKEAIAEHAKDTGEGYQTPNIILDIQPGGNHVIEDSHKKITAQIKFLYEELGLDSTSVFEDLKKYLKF
UBC13 polyUb: inhibitors of human UBC13 polyubiquitin chain formation; P61088; TR-FRET; inhibition, % at 20 µM; 330,000 compounds, 0.47% hits; AID 485273; in the data active = inhibition above about 45%, passing the limit was not always enough
FID counter: displaces DNA intercalator in HCV helicase counter-screen; DNA fluorescent intercalator displacement, fluorescence; inhibition, % at 7.9 µM; 290,000 compounds, 0.17% hits; in the data active = inhibition above about 37%;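 note: 0% = vehicle and 100% = reference compound; higher means more ethidium bromide displaced from hairpin DNA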
Casp3 UBC13 ctr: caspase-3 inhibition (UBC13 counter-screen) | shares compounds with UBC13 polyUb | Recombinant caspase-3, Caspase-Glo 3/7 luminescence, 60 min | inhibition, % at 20 µM | 1,400 compounds, 4% hits | AID 488856;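 active = mean inhibition across replicates above about 26%, limit read from the data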;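 note: plate controls were DMSO with caspase-3 for no effect and DMSO wells lacking enzyme for full effect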
UBC13 confirm: human UBC13 polyubiquitin inhibition, confirmed. shares compounds with UBC13 polyUb. UBC13 polyubiquitination, TR-FRET, biochemical. inhibition, % at 10 µM. 1,400 compounds, 68% hits. AID 488859; in the data active = inhibition above about 45%
DNA binding: binds DNA, flagging false Rad54 inhibitor hits; AID 651673; Acridine orange-DNA displacement, fluorescence polarization, 20 min; AC50, µM (series often up to 35 µM), for the others: at the top dose activity change, negative = DNA binding; 460 compounds, 8% hits; shares compounds with RAD54 branch;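 active = signal drop giving an AC50 within twice the top valid tested concentration of each sample, actives reach about 35 µM in these data; inactive = activity opposite to expected, plus the rest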;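 note: polarization loss reports compound binding to salmon sperm DNA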
RAD52 DNA ctr: binds DNA, flagging false RAD52 inhibitor hits | shares compounds with RAD52 inh | Salmon sperm DNA/acridine orange FP displacement, DNA binding | AC50, µM | 1,000 compounds, 8% hits;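 active = fitted half-maximal concentration for signal loss at or below twice the highest dose tested, in every separate run, actives reach about 64 µM in these data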
* = called active by the depositor; i = inactive; / = not tested or not shown.

SMILES | MIN6 prolif | RAD54 branch | RAD52 inh | PREPL inh | UBC13 polyUb | FID counter | Casp3 UBC13 ctr | UBC13 confirm | RAD52 DNA ctr | others
Cc1ccccc1S(=O)(=O)N1[C@@H](C#N)[C@@H](c2ccc(-c3ccc(F)cc3)cc2)[C@@H]1CO | / | 7 | -47 | / | / | / | / | / | /
Cc1ccc(S(=O)(=O)N[C@@H]2CC[C@@H](CCn3cc(-c4ccccc4F)nn3)O[C@H]2CO)cc1 | / | 1 | 5 | / | / | / | / | / | /
CCC(C)[C@H](N)c1cn([C@@H](Cc2cc3ccccc3[nH]2)C(=O)N2CCNCC2)nn1 (stereo not given in full) | 1 | 12 | 96* | 30 | 94* | 20 | -5 | 81* | i
Cc1ccc2nc(N(CCCN(C)C)C(=O)c3ccc(S(=O)(=O)N4CCc5ccccc5C4)cc3)sc2c1 | -7 | -5 | 74* | -23 | 78* | 28 | -6 | 110* | i
C[C@H](CO)N1C[C@H](C)[C@@H](CN(C)C(=O)c2ccccc2)OCCCC[C@H](C)Oc2ccc(NS(=O)(=O)c3ccc(F)cc3)cc2C1=O | / | -4 | -2 | / | / | / | / | / | /
CCOC(=O)c1c(-c2ccc(-c3ccccc3)cc2)csc1NC(=O)CNCCN(C)C | -5 | 53* | 95* | 33 | 79* | 19 | -4 | 85* | i | DNA binding=5%
C#CCOCCOCCOCCNc1nc(N2CCN(C(=O)[C@H](CCCCN)n3cc(CC(C)O)nn3)CC2)nc(N2CCN(C(=O)[C@H](Cc3ccc(O)cc3)n3cc(CCO)nn3)CC2)n1 (stereo not given in full) | / | 10 | -9 | / | / | / | / | / | /
O=C(NCC1CCCCC1)C1(CC2CC(c3ccc(Cl)cc3)=NO2)CCNCC1 (stereo not given) | -9 | 11 | 67* | 21 | 46* | 15 | 3 | 47* | i
Cc1cc(C)c2nc(NCCCNC(=S)NCCCN(C)C)c(C#N)cc2c1 | -7 | / | 94* | 14 | 50* | 21 | 5 | 42 | i
COC(=O)C[C@@H]1CC[C@@H]2[C@@H](COc3ccc(NC(=O)c4cscn4)cc3C(=O)N2C)O1 | / | -4 | 11 | / | / | / | / | / | /
COc1cc(OC)cc(-c2sc3ccc(OC)cc3c2C#CC2(N)CCCCC2)c1 | -6 | 5 | -55 | 7 | 84* | / | 3 | 77* | i
C[C@@H]1CN([C@@H](C)CO)C(=O)c2cccc(NC(=O)C3CC3)c2O[C@@H]1CN(C)S(=O)(=O)c1cccs1 | / | -3 | 0 | / | / | / | / | / | /
O=C(C[C@H]1CC[C@@H]2[C@H](COC[C@@H](O)CN2Cc2ccccc2F)O1)NC1CCC1 | / | -4 | / | / | / | / | / | / | /
N=c1c2c(ncn1Cc1ccco1)Oc1c(ccc3ccccc13)C2c1ccccc1 (stereo not given) | -3 | / | / | -2 | 37 | -11 | / | / | /
COCCNc1nc2cc(-c3ccsc3)sc2c(=O)n1C | / | -13 | 3 | / | / | / | / | / | /
CCN(CC)Cc1cc2[nH]c3c4ccc(Cl)cc4ncc3c2cc1OC | -5 | 101* | 102* | / | 67* | 59* | 2 | 10 | i | DNA binding=6%
Cc1cc2oc(=O)c(CC(=O)NCCCO)c(C)c2c2occ(C(C)(C)C)c12 | -4 | 3 | -6 | 4 | 22 | -37 | / | / | /
O=C(NCc1cccnc1)C1CCN(S(=O)(=O)c2cc([N+](=O)[O-])ccc2Cl)CC1 | 1 | 4 | -1 | 19 | 1 | / | / | / | /
Cc1ccc(C)c(OCC(O)CN2CCN(CCN3C(=O)c4cccc5cccc(c45)C3=O)CC2)c1 (stereo not given) | -3 | / | 99* | -8 | 84* | 16 | 3 | 101* | i
CCOC(=O)c1c(-c2ccccc2)oc2ccc(OCC(O)CN(C)C)cc12 (stereo not given) | 0 | 32 | 43 | -7 | 47* | 22 | -4 | 52* | i
COc1ccc(CNC(=S)Nc2ccc3nc(N4CCOCC4)cc(C)c3c2)cc1 | -4 | / | -9 | 19 | -2 | -4 | / | / | /
Cc1noc(C)c1S(=O)(=O)Nc1ccc2c(c1)CC(=O)N([C@@H](C)CO)C[C@H](C)[C@@H](CN(C)Cc1ccc(-c3ccccc3)cc1)O2 | / | / | 26 | / | / | / | / | / | /
COc1ccc(C2=Nn3c(nnc3-c3ccccc3F)SC2)cc1OC1CCCC1 | -6 | 8 | -9 | 17 | 55* | / | 7 | 40 | i
CCCCCc1ccc(OCCCC[n+]2cccc(C)c2)c(CCCCC)c1 | -5 | / | 76* | 14 | 59* | 41* | -3 | 90* | i
COc1cccc(/C=C2/Sc3ccc(C(=O)NCCN4CCCC4)cc3NC2=O)c1 | -4 | 41 | 92* | 4 | 50* | 30 | -2 | 74* | i
SMILES | MIN6 prolif | RAD54 branch | RAD52 inh | PREPL inh | UBC13 polyUb | FID counter | Casp3 UBC13 ctr | UBC13 confirm | RAD52 DNA ctr | others
CCOC(=O)c1ccc(NC(=O)c2nc[nH]c2C(=O)NCCCCNC(=O)c2[nH]cnc2C(=O)Nc2ccc(C(=O)OCC)cc2)cc1 | -7 | 8 | -5 | 1 | 2 | / | / | / | /
CCc1ccc(OCCNc2cc(N3CCNC(C)C3)ccc2[N+](=O)[O-])cc1 (stereo not given) | -8 | 4 | 11 | 35 | 68* | / | -4 | 55* | i
CCc1csc(N2[C@@H](C#N)[C@@H](c3ccccc3-c3cccc(F)c3)[C@@H]2CO)n1 | / | / | -30 | / | / | / | / | / | /
O=S(=O)(c1ccc(NC(=S)N/N=C/c2ccc(O)c(O)c2)cc1)N1CCOCC1 | -3 | 3 | -12 | 33 | -23 | -2 | / | / | /
CN(C)CCCN(C(=O)c1ccc(C(=O)c2ccccc2)cc1)c1nc2cc3c(cc2s1)OCCO3 | -6 | 31 | 73* | 34 | 92* | 30 | 5 | 112* | i
N=C(N)c1ccc(/C=C/c2ccc(C(=N)N)cc2O)cc1 | 2 | / | 97* | 20 | 84* | 53* | 0 | 110* | i
CCCCCCCCCCCCC/C=C/[C@@H](O)[C@@H](N)CO | -8 | 8 | 55* | -8 | 108* | / | -3 | 114* | i
CCCCCCOc1ccc(/C(C)=N/NC2=NCCN2)cc1 | -4 | 44 | 54* | 8 | 60* | 23 | -3 | 85* | i
CCCSc1nc(N2CCOCC2)c2c(c1C#N)CCCC2 | 0 | -7 | / | 5 | 38 | -4 | / | / | /
CN(C)CCn1cnc2c(c1=N)C(c1ccccc1)c1ccc3ccccc3c1O2 (stereo not given) | -6 | 17 | -21 | -20 | 48* | 35 | 1 | 56* | i
